# Assay results: PubChem BioAssay (NCATS)
# A number with no mark means an inactive call. Records with an inconclusive call do not appear. Where a call stands in place of a potency, no number is given. Activity calls are given as the source filed them. Calls follow the shape of the dose curve; as a rule, active = well fitted curve in the direction sought with a large enough effect; inconclusive = small, poorly fitted or top-dose-only effect, or another doubt; inactive = no such curve, though single readings can be large; an effect the other way counts as inactive or inconclusive.
# Legend:
# [1] = biological target: Alpha-galactosidase (Coffea arabica) (UniProt Q42656); test: Counterscreen for Glucocerebrosidase Inhibitors: qHTS Assay for Coffee Bean alpha-Galactosidase at pH 4.5 (AID 957); also: series mostly up to about 77 µM
# In short: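 Coffee bean enzyme (2 nM) with 80 uM 4-methylumbelliferyl alpha-D-galactopyranoside in 50 mM citric acid, 0.005% Tween-20, pH 4.5, 20 min at room temperature; compounds 0.7 nM–77 uM. Stopped at pH 10, fluorescence 365/440 nm; AC50 from Hill fits.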
# [2] = biological target: Alpha-galactosidase (Coffea arabica) (UniProt Q42656); test: Counterscreen for Glucocerebrosidase Inhibitors: qHTS Assay for Coffee Bean alpha-Galactosidase at pH 5.9 (AID 998)
# In short: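 Green coffee bean enzyme (2 nM) with 4-methylumbelliferyl alpha-D-galactopyranoside (80 uM) in 50 mM citric acid, 0.005% Tween-20, pH 5.9, 20 min at room temperature; compounds 0.7 nM–77 uM. Stopped at pH 10, fluorescence Ex365/Em440; Hill-fit AC50.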
# [3] = biological target: Cytochrome P450 2C19 (Homo sapiens) (UniProt P33261); test: qHTS Assay for Inhibitors and Substrates of Cytochrome P450 2C19 (AID 899); also: nearly all actives have a fitted effect of over 60% in size; also: potency is read from the fitted curve at half-maximal effect
# In short: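 5 nM human CYP2C19 with 10uM Luciferin-H EGE (at KM) in 50mM KPO4, compound preincubated 10 min at 37C, then NADPH regeneration for 60 min at 37C. Luciferin read by luminescence after detection reagent; normalized to 57uM ketoconazole as full inhibition.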
# [4] = biological target: Muscarinic acetylcholine receptor M1 (Rattus norvegicus) (UniProt P08482); test: qHTS Assay for Antagonists of Acetylcholine Muscarinic M1 Receptor: Kinetic Measurement of Intracellular Calcium Response (AID 943); also: potency is read from the fitted curve at half-maximal effect; nearly all actives have a fitted effect of over 75% in size
# In short: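 CHO cells expressing rat M1 receptor, Fluo-4 loaded, preincubated 10 min with compound, then stimulated with EC80 carbachol (100 nM final). Kinetic calcium fluorescence over 4 min; response taken as peak over basal signal.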
# [5] = biological target: Muscarinic acetylcholine receptor M1 (Rattus norvegicus) (UniProt P08482); test: qHTS Assay for Antagonists of Acetylcholine Muscarinic M1 Receptor: Measurement of IP-One Response (AID 944); also: potency is read from the fitted curve at half-maximal effect; nearly all actives have a fitted effect of over 75% in size
# In short: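 CHO cells stably expressing rat M1, pretreated 10 min with compound, then stimulated 30 min with carbachol at EC80 (200 nM) in LiCl-containing buffer pH 7.4; IP1 accumulation read by HTRF competition (665/620 nm).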
# [6] = Confirmation and Secondary Assay for Modulators of Hemoglobin Beta Chain Splicing at IVS2 654 locus (AID 910);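 also: HeLa cells stably carrying EGFP split by mutant beta-globin IVS2-654 intron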
# In short: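 HeLa cells stably expressing EGFP interrupted by β-globin IVS2-654 intron, seeded overnight in Opti-MEM/2% FCS, then treated 2 days at 37 °C. Restored splicing read as total peak GFP intensity per well by laser scanning cytometry (488 nm excitation, 500–520 nm emission); 500 nM antisense PNA as control.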
# [7] = Confirmation and Secondary Assay for Modulators of Hemoglobin Beta Chain Splicing at IVS2 705 locus (AID 930);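 also: HeLa cells stably expressing the EGFP-705 splicing reporter; series mostly up to about 46 µM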
# In short: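 HeLa cells stably carrying EGFP interrupted by mutant beta-globin IVS2-705 intron (CMV-driven) were seeded at 500 cells/well, treated next day with compound for 2 days at 37C; corrected splicing restores EGFP, read as total peak GFP intensity per well.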
# [8] = qHTS Assay for Identification of Small Molecule Antagonists for Thrombopoietin (TPO) Signaling Pathway (AID 918); conditions: TPO-dependent cell signaling reporter, antagonist mode; also: potency is read from the fitted curve at half-maximal effect; nearly all actives have a fitted effect of over 60% in size
# In short: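 Murine Ba/F3 cells expressing human TPO receptor and a Glycoprotein IIb promoter-luciferase reporter, IL-3-starved overnight, treated with compound plus TPO at EC50 (26 pM final). After 24 h at 37 C, luminescence read to detect inhibitors.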
# Chain of Cytochrome P450 2C19 (Homo sapiens) (P33261 whole entry, looked up): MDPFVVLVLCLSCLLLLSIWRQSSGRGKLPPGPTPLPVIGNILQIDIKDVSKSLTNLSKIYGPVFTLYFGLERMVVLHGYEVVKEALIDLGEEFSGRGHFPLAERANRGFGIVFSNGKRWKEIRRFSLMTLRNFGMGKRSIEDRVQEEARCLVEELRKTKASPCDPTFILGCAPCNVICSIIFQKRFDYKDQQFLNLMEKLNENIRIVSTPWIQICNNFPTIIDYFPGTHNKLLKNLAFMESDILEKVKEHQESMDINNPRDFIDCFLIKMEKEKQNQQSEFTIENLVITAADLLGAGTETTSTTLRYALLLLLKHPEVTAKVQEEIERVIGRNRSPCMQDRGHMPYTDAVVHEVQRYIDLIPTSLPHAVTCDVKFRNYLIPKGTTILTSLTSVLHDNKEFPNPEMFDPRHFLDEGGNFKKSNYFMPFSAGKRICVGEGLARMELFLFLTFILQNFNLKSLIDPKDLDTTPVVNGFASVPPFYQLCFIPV
# Chain of Alpha-galactosidase (Coffea arabica) (Q42656 whole entry, looked up): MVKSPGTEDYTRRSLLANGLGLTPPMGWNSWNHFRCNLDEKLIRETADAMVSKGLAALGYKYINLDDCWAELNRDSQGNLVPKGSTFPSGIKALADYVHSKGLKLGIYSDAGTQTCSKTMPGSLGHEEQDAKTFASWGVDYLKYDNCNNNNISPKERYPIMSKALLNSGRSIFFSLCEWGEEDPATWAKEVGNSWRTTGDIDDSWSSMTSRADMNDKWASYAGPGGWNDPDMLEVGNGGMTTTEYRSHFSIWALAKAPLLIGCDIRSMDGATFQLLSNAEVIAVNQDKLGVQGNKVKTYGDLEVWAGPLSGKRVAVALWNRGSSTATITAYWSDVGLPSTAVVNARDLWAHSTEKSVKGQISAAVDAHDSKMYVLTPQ
# Chain of Muscarinic acetylcholine receptor M1 (Rattus norvegicus) (P08482 whole entry, looked up): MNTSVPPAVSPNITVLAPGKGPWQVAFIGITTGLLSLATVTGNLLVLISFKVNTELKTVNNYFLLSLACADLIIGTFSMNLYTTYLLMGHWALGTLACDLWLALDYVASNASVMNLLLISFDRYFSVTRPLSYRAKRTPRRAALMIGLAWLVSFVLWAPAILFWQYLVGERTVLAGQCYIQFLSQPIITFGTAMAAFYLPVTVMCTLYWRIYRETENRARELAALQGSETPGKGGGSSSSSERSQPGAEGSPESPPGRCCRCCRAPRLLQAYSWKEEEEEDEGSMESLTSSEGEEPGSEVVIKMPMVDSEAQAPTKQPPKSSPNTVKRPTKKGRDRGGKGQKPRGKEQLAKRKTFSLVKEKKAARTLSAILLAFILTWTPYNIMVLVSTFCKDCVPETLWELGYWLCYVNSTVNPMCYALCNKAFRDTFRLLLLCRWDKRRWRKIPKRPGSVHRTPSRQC
compound,measurement,setting,value
COc1cc2c(cc1C(F)(F)F)N(C(=O)Nc1cc(F)cc(-c3cccnc3)c1)CC2,outcome,[1],inactive
same,outcome,[2],inactive
N[C@]1(C(=O)O)CCc2cc(C(=O)O)ccc21,outcome,[1],inactive
same,outcome,[2],inactive
Nc1ncnc2c1nc(Sc1ccc(Cl)cc1)n2[C@@H]1O[C@H]2COP(=O)(O)O[C@@H]2[C@H]1O,outcome,[1],inactive
same,outcome,[2],inactive
C[C@@H]([C@H](O)c1ccc(O)cc1)N1CCC(Cc2ccccc2)CC1,outcome,[1],inactive
same,outcome,[2],inactive
CC(=O)[C@@H]1CC[C@@H]2[C@@H]3CCC4=CC(=O)CC[C@@]4(C)[C@H]3CC[C@]21C,Potency,[3],7.94 µM (active)
CC(=O)O[C@]1(C(C)=O)CC[C@@H]2[C@@H]3C=C(Cl)C4=CC(=O)[C@H]5C[C@@H]5[C@]4(C)[C@H]3CC[C@]21C,outcome,[1],inactive
same,outcome,[2],inactive
NC(=O)c1cc[n+](CC2=C(C(=O)O)N3C(=O)[C@@H](NC(=O)[C@H](c4ccccc4)S(=O)(=O)[O-])[C@@H]3SC2)cc1,outcome,[1],inactive
same,outcome,[2],inactive
CC(=O)O[C@@H]1[C@H]([N+]2(C)CCCCC2)C[C@@H]2[C@@H]3CC[C@@H]4C[C@@H](OC(C)=O)[C@H]([N+]5(C)CCCCC5)C[C@@]4(C)[C@H]3CC[C@]21C,Potency,[4],8.91 µM (active)
same,Potency,[5],14.1 µM (active)
same,outcome,[1],inactive
same,outcome,[2],inactive
Cc1ccc(C(=O)O[C@@H](C(=O)O)[C@@H](OC(=O)c2ccc(C)cc2)C(=O)O)cc1 (tested in a mixture with another compound),Potency,[3],inactive
same,outcome,[1],inactive
same,outcome,[2],inactive
CC1=C(O)C(=O)C=C2C1=CC=C1[C@]2(C)CC[C@@]2(C)C3C[C@](C)(C(=O)O)CC[C@@]3(C)CC[C@@]12C (some centres not stated),Potency,[6],inactive
same,outcome,[7],inactive
O=C(O)/C=C\c1cnc[nH]1,outcome,[1],inactive
same,outcome,[2],inactive
CCCN1C[C@@H](CSC)C[C@H]2c3cccc4[nH]cc(c34)C[C@@H]21,outcome,[1],inactive
same,outcome,[2],inactive
O=C1[C@@H]2C=CC=CC2=NC(=S)N1CCN1CCC(=C(c2ccc(F)cc2)c2ccc(F)cc2)CC1,outcome,[1],inactive
same,outcome,[2],inactive
CCCCC[C@H](CC(=O)NO)C(=O)N[C@@H](C(=O)N1CCC[C@H]1CO)C(C)C,outcome,[1],inactive
same,outcome,[2],inactive
NC(N)=N[C@H](CCC(=O)O)C(=O)O,outcome,[1],inactive
same,outcome,[2],inactive
Cc1ccc(/C(=C/CN2CCCC2)c2ccccn2)cc1,outcome,[1],inactive
same,outcome,[2],inactive
CN(C)c1ccc(/C=C2/C(=O)Nc3ccccc32)cc1,outcome,[1],inactive
same,outcome,[2],inactive
C[C@H](CCC(=O)O)[C@H]1CC[C@]2(C)[C@@H]3C(=O)C[C@H]4C(C)(C)[C@@H](O)CC[C@]4(C)[C@H]3C(=O)C[C@@]12C,"activity, negative = inhibition",[3],60.6% [at 11.4 µM]
CC1CCN(CC[C@@H]2CCCN2S(=O)(=O)c2cccc(O)c2)CC1,outcome,[1],inactive
same,outcome,[2],inactive
CC[C@H](C)C(=O)O[C@H]1CCC=C2C=C[C@H](C)[C@H](CC[C@@H]3C[C@H](O)CC(=O)O3)[C@H]21,outcome,[1],inactive
same,outcome,[2],inactive
COc1ccc2c(c1)CCC1C2CC[C@]2(C)[C@H](NCCCCCCN3C(=O)C=CC3=O)CC[C@@H]12 (some centres not stated),Potency,[8],2 µM (active)
same,outcome,[1],inactive
same,outcome,[2],inactive
O=C(/C=C\c1ccc(O)c(O)c1)OCCc1ccccc1,outcome,[1],inactive
same,outcome,[2],inactive
CC(=O)OCC1=C(C(=O)O)N2C(=O)[C@@H](NC(=O)CSc3ccncc3)[C@@H]2SC1,outcome,[1],inactive
same,outcome,[2],inactive
OC[C@@H]1O[C@@H](n2cnc3c(N[C@@H]4C[C@@H]5CC[C@H]4C5)ncnc32)[C@@H](O)[C@H]1O,outcome,[1],inactive
same,outcome,[2],inactive
C=C(CO)[C@H]1Cc2c(ccc3c2O[C@H]2COc4cc(OC)c(OC)cc4[C@@H]2C3=O)O1,Potency,[3],5.01 µM (active)
C[C@@H]1OC=C2[C@@H](O)[C@H]3O[C@H]3C(=O)[C@@]23[C@H]1[C@H]1C2=C([C@@H](O)[C@H]4O[C@@H]4C2=O)[C@@H]3O[C@@H]1C,"activity, negative = inhibition",[3],53.9% [at 11.4 µM]
Oc1ccc([C@@H]2CNCc3sccc32)cc1O,outcome,[1],inactive
same,outcome,[2],inactive
CN(C)CC[C@H](c1ccc(Br)cc1)c1ccccn1,outcome,[1],inactive
same,outcome,[2],inactive
CC[C@H](C)N(C)C(=O)c1cc2ccccc2c(-c2ccccc2Cl)n1,outcome,[1],inactive
same,outcome,[2],inactive
O=NN(Cc1ccc(Cl)cc1)[C@@H](C(=O)O)c1ccccc1,Potency,[3],0.398 µM (active)
N[C@H](CCC(=O)N[C@H](CSN=O)C(=O)NCC(=O)O)C(=O)O,Potency,[3],1.58 µM (active)
same,outcome,[1],inactive
same,outcome,[2],inactive
